Compound activity deposited in PubChem by Bradner/Qi Labs at DFCI.
CBX7 inh: CBX7 inhibition, primary AlphaScreen. AlphaScreen His6-CBX7 / biotin-H3K27me3 peptide binding; active compounds read low. O95931. 1.1% of 66,000 active. normalised signal (fraction of DMSO) (no concentration beside the values); in the data active = normalised signal below about 0.5
Target sequence (O95931 whole entry, looked up): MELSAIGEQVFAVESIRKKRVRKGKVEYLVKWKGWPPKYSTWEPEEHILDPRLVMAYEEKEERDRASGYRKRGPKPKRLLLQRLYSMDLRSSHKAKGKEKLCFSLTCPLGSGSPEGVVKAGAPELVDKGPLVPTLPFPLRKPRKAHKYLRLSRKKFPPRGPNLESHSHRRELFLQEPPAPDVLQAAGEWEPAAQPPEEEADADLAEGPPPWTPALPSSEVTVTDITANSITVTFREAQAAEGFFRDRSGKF
* = called active by the depositor; ! = not confirmed by another sample. Many of the other results were omitted from the sample, so hits are more common in it than they were.

SMILES	CBX7 inh
COc1ccc(C(O)Cn2c(=N)n(CCCN(C)C)c3ccccc32)cc1 (stereo unspecified)	0.947
CCN1CCN(c2ncc(C(=O)NC3CCCCC3)c3ccccc23)CC1	1.52
COc1ccc(-c2csc(Nc3ccc(Oc4ccccc4)cc3)n2)cc1Br	0.419*!
CCOc1ccc(-c2cc3cc(OC)c(OC)cc3c(Cc3ccc(OC)cc3)n2)cc1	1
COc1ccc(-c2csc(NC(=O)c3ccc(Oc4ccccc4)cc3)n2)c(OC)c1	0.832
Cc1ccc2nc(-c3ccccn3)c(Nc3ccccc3C)n2c1	0.00675*
CCOC(=O)c1cnc2ccc(OCC)cc2c1Nc1ccc(C)c(F)c1	0.66
CCN(c1ccccc1)S(=O)(=O)c1ccc(C(=O)Nc2nnc(C)o2)cc1	0.0517*
Cc1nnc(NC(=O)c2ccc(S(=O)(=O)N3CC(C)CC(C)C3)cc2)o1 (stereo unspecified)	0.387*
O=C(O)c1cccc(Nc2nc(-c3ccccn3)cs2)c1	0.148*
Cc1cccc(OCCn2c(NC(=O)c3ccccc3Cl)nc3ccccc32)c1	0.34*
CCOC(=O)c1cccc(Nc2cc(C)nc3c(OC)cccc23)c1	0.936
COc1ccccc1Nc1nc(-c2ccc(C)cc2)nc2ccccc12	1.41
Cc1nn(Cc2c(Cl)cccc2Cl)c(C)c1NC(=O)c1cc(-c2ccccc2O)on1	1.13
COc1ccc(OC)c(NC(=O)c2c(NCc3cccs3)sc3c2CCCCC3)c1	0.427*
CN(C1CCCCC1)S(=O)(=O)c1ccc(C(=O)Nc2nc(-c3ccncc3)cs2)cc1	0.961
CCOC(=O)c1cnc2ccc(OC)cc2c1Nc1ccc(N(C)C)cc1	0.258*
CCc1nnc(NC(=O)c2ccc(S(=O)(=O)N(CC)Cc3ccccc3)cc2)o1	0.758
CCCCCCOc1ccc(N2C(=O)CC(NCCc3ccc(Cl)cc3)C2=O)cc1 (stereo unspecified)	0.959
CC1CC(C)CN(CCCNC(=O)C2CCN(S(=O)(=O)c3cnc[nH]3)CC2)C1 (stereo unspecified)	0.951
Cc1ccccc1NC1c2ccccc2C(=O)N1c1ccccn1 (stereo unspecified)	0.977
Cn1cc(CC(=O)NCCCN2CCCC2)c2ccccc21	0.96
CCOCCCNC(=O)CCN1C(=O)C(C)Oc2ccc(C)cc21 (stereo unspecified)	1
Clc1ccc2nc(-c3ccccn3)c(Nc3ccccc3)n2c1	0.591
COc1cccc(N2C(=O)c3nccnc3C2=O)c1	0.94
SMILES	CBX7 inh
c1ccc(Cc2ccc(Oc3ncnc4sc5c(c34)CCCC5)cc2)cc1	1.29
CCc1nnc(NC(=O)c2ccc(S(=O)(=O)N(CCC#N)CCC#N)cc2)o1	0.056*
COc1ccc(OC)c(NC(=O)c2c(-c3ccccc3Cl)noc2C)c1	1.03
CCOC(=O)c1cnc2ccc(OC)cc2c1Nc1ccc(O)cc1	1.06
CCN(C(=O)CCc1nc(-c2ccccc2F)no1)c1ccc(C)c(C)c1	1
COc1ccc(N2CCC(CNS(=O)(=O)c3cccc(Cl)c3)C2)cc1 (stereo unspecified)	0.474*
Cc1cc(C(F)(F)F)c2c(-c3ccccc3)nn(-c3ccccc3)c2n1	1.28
Cc1ccc(Nc2nnc(-c3ccc(C)c(S(=O)(=O)NC(C)(C)C)c3)c3ccccc23)cc1	0.928
O=C(O)C1C2C=CC(C2)C1C(=O)Nc1ccccc1O (stereo unspecified)	1.05
Cc1ccc(Nc2nc(-c3c(C)nc4cc(C)ccn34)cs2)c(C)c1	0.416*!
Cc1ccn2c(-c3csc(Nc4ccccc4C)n3)c(C)nc2c1	1.05
O=C(c1ccc2c(=O)n3c(nc2c1)CCCCC3)N1CCCC1	1.03
COc1ccc(S(=O)(=O)N2CCCCC2c2cccnc2)cc1 (stereo unspecified)	0.964
Cc1ccc(NCC(O)Cn2c3c(c4cc(C)ccc42)CCCC3)cc1 (stereo unspecified)	0.603
Cc1cc(C)c(C)c(OCC(=O)N(Cc2nc(-c3ccccc3)no2)C(C)C)c1	1.01
Cc1ccc(CNC(=O)Cn2nc(-c3ccccc3)ccc2=O)cc1	1.04
O=C(Nc1nnc(-c2ccc(Cl)s2)o1)c1ccc(S(=O)(=O)N2CCOCC2)cc1	0.00635*
COc1ccc(CNc2sc3c(c2C(=O)Nc2ccc(OC)cc2OC)CCC3)cc1	0.832
Cc1ccccc1C(=O)N1CCN(c2nc(-c3ccccc3)c3cc(Cl)ccc3n2)CC1	0.893
COc1ccccc1NC(=O)c1cnc(N2CCN(c3ncccn3)CC2)c2ccccc12	0.996
COC(=O)c1c[nH]n2c(NC3CCC(C)CC3)c(-c3ccc(OC(C)C)c(OC)c3)nc12 (stereo unspecified)	0.121*
Cc1ccc(NC(=O)CSc2nccn2-c2ccc(F)cc2)cc1	0.968
COc1ccc(C(=O)Nc2nc(-c3ccc(-c4ccccc4)cc3)cs2)c(OC)c1	1.14
Cc1nc2ncccn2c1-c1csc(Nc2ccc(Br)cc2Br)n1	1.05
COCc1nnc(NC(=O)c2ccc(S(=O)(=O)N3CC(C)OC(C)C3)cc2)o1 (stereo unspecified)	0.673
SMILES	CBX7 inh
Cc1cc(N2CCOCC2)nc2ccc(NC(=O)CCC3CCCC3)cc12	1.06
Cc1ccc(NCC(O)Cn2c3c(c4cc(C)ccc42)CCCC3)c(C)c1 (stereo unspecified)	0.475*
Cc1ccc(NCc2nc3ccccc3n2Cc2ccccc2)cc1	0.852
COc1ccccc1NC(=O)c1c(NCc2sccc2C)sc2c1CCCCC2	0.551
COc1cc(-c2nc(-c3cccs3)c(-c3cccs3)[nH]2)ccc1O	0.438*
CC(C)n1cnc2cc(NCc3nc4ccccc4n3C)ccc21	0.867
COc1ccc(N2CCC(CNC(=O)Nc3ccccc3)C2)cc1 (stereo unspecified)	0.766
O=C(Nc1nnc(-c2cccnc2)s1)c1ccc(Cl)cc1	1
CCCN1CCN(C(=O)CN2C(=O)COc3ccc(S(=O)(=O)N4CCOCC4)cc32)CC1	1.01
CCOC(=O)c1cnc2ccccc2c1Nc1ccc(C)cc1	0.994
Cc1ccn2c(-c3csc(Nc4ccccc4)n3)c(C)nc2c1	0.845
O=C(Nc1cc(F)ccc1F)C1CCCN(S(=O)(=O)c2cccs2)C1 (stereo unspecified)	1.01
CCn1c(C(=O)NC(C)c2ccccc2)cc2sc(Cl)cc21 (stereo unspecified)	1.04
CCOc1ccc(Nc2nc(-c3c(C)nc4sccn34)cs2)cc1	0.666
Cc1oc(-c2ccccc2)cc1C(=O)Nc1cccc(Oc2ccccc2)c1	0.996
COCCNc1nc(-c2ccccc2F)nc2ccccc12	1.09
CCn1cc(C(=O)NCCCN2CCC(C)CC2)c(=O)c2ccc(C)nc21	1.14
COc1ccc(-c2nn(C)c3sc(C(=O)NC4CCCCC4)cc23)cc1OC	0.974
Oc1cccc(Nc2nc(-c3ccncc3)cs2)c1	0.768
O=C(Nc1nc(-c2ccccn2)cs1)c1ccc(N2C(=O)CCC2=O)cc1	0.0715*
CC(C)OCCCNC(=O)CN1C(=O)CSc2ccccc21	0.994
O=C(CSc1nnc(Cc2cc(=O)[nH]c(=O)[nH]2)n1-c1ccc(F)cc1)Nc1cccc(Cl)c1	1.04
O=S(=O)(c1cccc(C(F)(F)F)c1)n1c(/C=C/c2ccccc2Cl)nc2ccccc21	1.05
Cc1ccc(Cl)cc1N1CCN(C(=O)c2c[nH]n3c(=O)c(Cc4ccccc4F)c(C)nc23)CC1	0.954
